# From PubChem BioAssay AID1645838 (ICCB-Longwood Screening Facility, Harvard Medical School, 2021)
# “And” between values parts separate entries of the source, which are not always exact repeats. Equal entries are not always repeated. Hit rate of the full screen: of about 2,000 compounds, about 100 (5%) were called active. This is one part of a sample in which actives are shown more often than they occur. No stated cut-off is given here; in the data, active means z-score above about 2; inactive means the rest.
# Assay: modulators of mitochondrial supercomplex assembly, cell-based, luminescence, Hoechst nuclei count (AID 1645838);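 further: control cybrid cells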
# Conditions: Cells, luminescence/Hoechst cell count ratio, supercomplex reporter; for z-score: stronger effect = higher value; for cell count: measured here: cell number, Hoechst nuclei count; for outcome: library stock 10 mM
# [1] = library stock concentration (final well concentration not given) 80 uM
# [2] = library stock concentration (final well concentration not given) 400 uM
# [3] = library stock concentration (final well concentration not given) 2 mM
# [4] = library stock concentration (final well concentration not given) 10 mM
# [5] = library stock concentration (final well concentration not given) 46 uM
# [6] = library stock concentration (final well concentration not given) 278 uM
# [7] = library stock concentration (final well concentration not given) 1.67 mM
structure (smiles),measurement,setting,value
COC(=O)CCCCCC[C@@H]1[C@@H](CCC(O)C#Cc2ccccc2F)[C@H](O)C[C@@H]1O (some centres not stated),z-score,,-0.523 (inactive)
same,cell count,,5390
CCCCC[C@H](O)/C=C/[C@@H]1[C@H]2C[C@H](CCCCC(=O)O)O[C@H]2C[C@H]1O,z-score,,0.18 (inactive)
same,cell count,,5310
COc1cc(N2CCC(C(N)=O)CC2)ccc1Nc1nc(N)c(Cl)c(Nc2ccccc2S(=O)(=O)C(C)C)n1,z-score,[1],-0.397 (inactive)
same,z-score,[2],-0.357 (inactive)
same,z-score,[3],-0.497 (inactive)
same,z-score,[4],-0.438 (inactive)
same,cell count,[1],5060
same,cell count,[2],4660
same,cell count,[3],4640
same,cell count,[4],4760
C#Cc1cccc(Nc2ncnc3cc4c(cc23)OCCOCCOCCO4)c1,z-score,[1],-0.401 (inactive)
same,z-score,[2],-0.555 (inactive)
same,z-score,[3],-0.372 (inactive)
same,z-score,[4],-0.218 (inactive)
same,cell count,[1],5760
same,cell count,[2],5920
same,cell count,[3],5800
same,cell count,[4],5980
COc1cc2ncnc(Nc3cc(Br)c(O)c(Br)c3)c2cc1OC,z-score,[1],-0.757 (inactive)
same,z-score,[2],-0.502 (inactive)
same,z-score,[3],-0.971 (inactive)
same,z-score,[4],-0.687 (inactive)
same,cell count,[1],4740
same,cell count,[2],4630
same,cell count,[3],5420
same,cell count,[4],5090
C#Cc1cccc(Nc2ncnc3cc(OCCOC)c(OCCOC)cc23)c1,z-score,[1],0.334 (inactive)
same,z-score,[2],0.287 (inactive)
same,z-score,[3],-0.186 (inactive)
same,z-score,[4],2.02 (active)
same,cell count,[1],5220
same,cell count,[2],5400
same,cell count,[3],5470
same,cell count,[4],3820
C[C@H](N)C(=O)CCCCCC(=O)O,z-score,,-0.273 (inactive)
same,cell count,,5410
NCCCNCCCCN(CCCN)[N+]([O-])=NO,z-score,,1.09 (inactive)
same,cell count,,5110
COc1ccc2cc(CC(=O)O)ccc2c1,z-score,,-0.782 (inactive)
same,cell count,,5780
CCCCC[C@H](O)/C=C/[C@H]1CC[C@H](O)[C@@H]1CCCCCCC(=O)O,z-score,,-0.59 (inactive)
same,cell count,,5510
CNC(=O)Nc1ccc(-c2nc(N3CC4CCC(C3)O4)c3cnn(C4CCC5(CC4)OCCO5)c3n2)cc1,outcome,,inactive; censored for cell count
same,z-score,[1],1.01 (inactive)
same,z-score,[2],1.56 (inactive)
same,z-score,[3],1.64 (inactive)
same,cell count,[1],2180
same,cell count,[2],1780
same,cell count,[3],1600
O=C(Nc1ccccc1)Nc1ccc(-c2ccc(C(=O)C3CCCC3C(=O)O)cc2)cc1 (configuration not stated),z-score,[1],-0.37 (inactive)
same,z-score,[2],-0.219 (inactive)
same,z-score,[3],-0.285 (inactive)
same,z-score,[4],-0.46 (inactive)
same,cell count,[1],5980
same,cell count,[2],5880
same,cell count,[3],6590
same,cell count,[4],5760
CN(C)C1CCN(C(=O)c2ccc(NC(=O)Nc3ccc(-c4nc(N5CCOCC5)nc(N5CCOCC5)n4)cc3)cc2)CC1,outcome,,inactive; censored for cell count
same,z-score,[1],-0.0957 (inactive)
same,z-score,[2],0.581 (inactive)
same,z-score,[3],2.23 (active)
same,cell count,[1],5680
same,cell count,[2],4160
same,cell count,[3],1900
CC(C)CCC[C@@H](C)[C@H]1CC[C@H]2[C@@H]3CC(=O)[C@@]4(O)C[C@@H](O)CC[C@]4(C)[C@H]3CC[C@]12C,z-score,,0.076 (inactive)
same,cell count,,4620
CN(CC=CC#CC(C)(C)C)Cc1cccc2ccccc12,z-score,[5],-0.128 (inactive)
same,z-score,[6],-0.114 (inactive)
same,z-score,[7],-0.2 (inactive)
same,z-score,[4],-0.286 (inactive)
same,cell count,[5],4930
same,cell count,[6],4830
same,cell count,[7],5350
same,cell count,[4],5180
CCCCCCCCC#CCCCCCCCC(=O)c1nc2ncccc2o1,z-score,,-0.992 (inactive)
same,cell count,,5900
CCOC(=O)C(N)Cc1ccc(-c2cc(OC(c3ccc(Cl)cc3-n3ccc(C)n3)C(F)(F)F)nc(N)n2)cc1 (configuration not stated),z-score,[5],-0.503 (inactive)
same,z-score,[6],-0.649 (inactive)
same,z-score,[7],-0.638 (inactive)
same,z-score,[4],1.7 (inactive)
same,cell count,[5],6360
same,cell count,[6],6270
same,cell count,[7],6660
same,cell count,[4],2760
CCCCCCCCCCCCCCCCOC[C@H](COP(=O)([O-])OCC[N+](C)(C)C)OC(=O)NC,z-score,,-1.68 (inactive)
same,cell count,,5690
O=C(c1cc(Cc2n[nH]c(=O)c3ccccc23)ccc1F)N1CCN(C(=O)C2CC2)CC1,z-score,[1],-0.363 (inactive)
same,z-score,[2],-0.127 (inactive)
same,z-score,[3],0.0622 (inactive)
same,z-score,[4],2.51 (active)
same,cell count,[1],6190
same,cell count,[2],5590
same,cell count,[3],5940
same,cell count,[4],3720
Nc1ccccc1NC(=O)c1ccc(CNC(=O)OCc2cccnc2)cc1,z-score,,5.22 (active)
same,z-score,[5],-0.106 (inactive)
same,z-score,[6],-0.0587 (inactive)
same,z-score,[7],4.46 (active)
same,z-score,[4],13.5 (active)
same,cell count,,4300
same,cell count,[5],4680
same,cell count,[6],4820
same,cell count,[7],3240
same,cell count,[4],1730
CC(C)(C)c1ccc(S(=O)(=O)NCc2ccc(C(=O)Nc3cccnc3)cc2)cc1,z-score,[1],-0.216 (inactive)
same,z-score,[2],0.0762 (inactive)
same,z-score,[3],0.362 (inactive)
same,z-score,[4],0.0219 (inactive)
same,cell count,[1],6170
same,cell count,[2],5130
same,cell count,[3],2500
same,cell count,[4],1690
O=C(NCc1cccnc1)c1ccc(CNS(=O)(=O)c2ccc(F)cc2)cc1,z-score,[1],-0.0415 (inactive)
same,z-score,[2],-0.565 (inactive)
same,z-score,[3],-0.611 (inactive)
same,z-score,[4],-0.531 (inactive)
same,cell count,[1],5120
same,cell count,[2],5290
same,cell count,[3],5220
same,cell count,[4],4960
CC1CN(CC(=O)Nc2ccc3c(c2)Cc2cccc(-c4cc(=O)cc(N5CCOCC5)o4)c2S3)CC(C)O1 (configuration not stated),z-score,[1],-0.376 (inactive)
same,z-score,[2],-0.656 (inactive)
same,z-score,[3],0.69 (inactive)
same,z-score,[4],4.45 (active)
same,cell count,[1],6150
same,cell count,[2],6090
same,cell count,[3],4680
same,cell count,[4],1840
O=c1cc(-c2cccc3c2Sc2ccccc2S3)oc(N2CCOCC2)c1,z-score,[5],-0.163 (inactive)
same,z-score,[1],-0.486 (inactive)
same,z-score,[6],-0.0765 (inactive)
same,z-score,[2],-0.335 (inactive)
same,z-score,[7],-0.27 (inactive)
same,z-score,[3],-0.523 (inactive)
same,z-score,[4],0.302 (inactive) and 0.32 (inactive)
same,cell count,[5],6030
same,cell count,[1],4590
same,cell count,[6],5590
same,cell count,[2],4700
same,cell count,[7],5740
same,cell count,[3],4720
same,cell count,[4],3610 and 4370
CCCCCCCCCCCCCCCCCCCCCC(=O)NCCO,z-score,,0.434 (inactive)
same,cell count,,5500
O=C(O)CCC/C=C\C[C@H]1[C@@H](/C=C/[C@@H](O)CCc2ccccc2)[C@H](O)C[C@@H]1O,z-score,,-0.319 (inactive)
same,cell count,,5160
CCCCCC(=O)Nc1c(C)cc(Br)cc1C,z-score,[1],0.207 (inactive)
same,z-score,[2],0.413 (inactive)
same,z-score,[3],-0.729 (inactive)
same,z-score,[4],-0.28 (inactive)
same,cell count,[1],4910
same,cell count,[2],4850
same,cell count,[3],5330
same,cell count,[4],4660
O=C(CCCCc1ccccc1)C(F)(F)C(F)(F)F,z-score,,-0.184 (inactive)
same,cell count,,5310
CC(=O)N[C@@H](CSC/C=C(\C)CC/C=C(\C)CC/C=C(\C)CCC=C(C)C)C(=O)O,z-score,,1.41 (inactive)
same,cell count,,5420
Cn1cnc2c(NCc3ccccc3)nc(NCCO)nc21,z-score,,0.158 (inactive)
same,cell count,,4830
NC(=O)c1cnc(NCCc2ccc(O)c(Cl)c2)nc1NCc1ccccc1,outcome,,inactive; censored for cell count
same,z-score,[5],-1.13 (inactive)
same,z-score,[6],-0.967 (inactive)
same,z-score,[7],6.17 (active)
same,cell count,[5],7430
same,cell count,[6],6770
same,cell count,[7],1590
CCC(CO)Nc1nc(NCc2ccccc2)c2ncn(C(C)C)c2n1 (configuration not stated),z-score,[1],-0.719 (inactive)
same,z-score,[2],-0.53 (inactive)
same,z-score,[3],-0.509 (inactive)
same,z-score,[4],0.143 (inactive)
same,cell count,[1],5300
same,cell count,[2],4780
same,cell count,[3],4590
same,cell count,[4],3210
